About 83,000 compounds went through this panel and 20% of them were active in at least one assay; those are over-represented in the sample as a whole.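 Single-concentration screen, 48 h exposure, 96-well plates. Endpoint: percent growth. Below 10 = active.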 Unmarked numbers belong to inactive results. Active and inactive are the calls of the source.

The record followed here is PubChem BioAssay (NCI).

Test in all cases: NCI-60 one-dose screen, 48 h (100 = growth as untreated, 0 = no growth, -100 = all killed)
One assay deals with SR leukemia. Conditions: 10 µM unless noted.
The next assay concerns RPMI-8226 leukemia. Particulars: 10 µM.
For another assay, the system named is OVCAR-8 ovarian. Conditions: 10 µM unless noted.
A further assay concerns OVCAR-5 ovarian. Particulars: 10 µM unless noted.
A further assay relates to OVCAR-4 ovarian. Particulars: 10 µM unless noted.
The next assay concerns SK-OV-3 ovarian. Particulars: 10 µM.
In another assay the test system is IGROV1 ovarian. Conditions: 10 µM unless noted.
The next assay deals with OVCAR-3 ovarian. Particulars: 10 µM unless noted.
For a further assay, the system named is HS 578T breast. Particulars: 10 µM unless noted.
A further assay has as its system T-47D breast. Particulars: 10 µM.
The next assay concerns BT-549 breast. Conditions: 10 µM unless noted.
Another assay concerns MDA-MB-435 melanoma. Conditions: 10 µM unless noted.
In another assay the test system is SW-620 colon. Conditions: 10 µM unless noted.
Another assay has as its system MCF7 breast. Particulars: 10 µM unless noted.
Another assay has as its system HCC-2998 colon. Conditions: 10 µM unless noted.
In another assay the test system is KM12 colon. Particulars: 10 µM unless noted.
The next assay relates to HCT-116 colon. Particulars: 10 µM unless noted.
A further assay has as its system NCI/ADR-RES ovarian. Particulars: 10 µM unless noted.

Take `CCCN(CCC)c1ccc(/C=C/c2ccc3cc(OCC)ccc3n2)cc1`: the growth was -8.74% (active) with SR leukemia; 35.6% in the assay with RPMI-8226 leukemia; 94.6% with OVCAR-8 ovarian; 110% in the assay with OVCAR-5 ovarian; 80.8% in the assay on OVCAR-4 ovarian; 104% in the assay on SK-OV-3 ovarian. In addition, the growth in the assay on IGROV1 ovarian was 99.6%; in the assay on OVCAR-3 ovarian it was 132%; in the assay on HS 578T breast, 66.5%; in the assay on T-47D breast, 59.1%; with BT-549 breast, 119%; in the assay on MDA-MB-435 melanoma, 95%. Besides, the growth in the assay with SW-620 colon is 89.6%; in the assay with MCF7 breast, 84.9%; in the assay with HCC-2998 colon it was 94.4%; in the assay on KM12 colon, 128%.
For `NC(=O)c1cc(I)ccc1NC(=O)COc1ccccc1`, the growth with SR leukemia is 20.2%; in the assay on RPMI-8226 leukemia it was 9.76% (active); with OVCAR-8 ovarian, 15.9%; with OVCAR-5 ovarian it was 39.1%; in the assay with OVCAR-4 ovarian, 78.9%; in the assay with SK-OV-3 ovarian, -2.65% (active). In addition, the growth with IGROV1 ovarian was 44.2%; in the assay with OVCAR-3 ovarian, 12%; with HS 578T breast, 36.6%; with BT-549 breast, 69.3%; in the assay on MDA-MB-435 melanoma, -56% (active); in the assay on SW-620 colon it was 23.5%. The growth was 17.7% with MCF7 breast, 19% with HCT-116 colon, 13.9% in the assay with HCC-2998 colon and 19.9% with KM12 colon.
In the case of `CCCCCn1c(=N)n(CC(O)COc2cccc(C)c2)c2ccccc21` (centres undefined), the growth was 2.12% (active) in the assay with SR leukemia; -10.8% (active) with RPMI-8226 leukemia; 20.9% in the assay on OVCAR-8 ovarian; 61.7% in the assay with OVCAR-5 ovarian; 6.79% (active) in the assay with OVCAR-4 ovarian; 13.1% with SK-OV-3 ovarian. The growth was 28.1% with IGROV1 ovarian; 7.4% (active) in the assay on OVCAR-3 ovarian; 3.77% (active) in the assay on NCI/ADR-RES ovarian; -0.186% (active) in the assay with T-47D breast; -16.9% (active) in the assay on BT-549 breast; 6.94% (active) in the assay on MDA-MB-435 melanoma. Further, the growth in the assay with SW-620 colon is 10.8%; in the assay on MCF7 breast, 7.34% (active); in the assay with HCT-116 colon, 11%; with KM12 colon, 6.37% (active).
Consider `Cc1nn(CC(=O)O)c2c1C(=O)CC(C)(C)C2`, for which the growth with SR leukemia is 89.1%; in the assay with RPMI-8226 leukemia, 99.2%; in the assay on OVCAR-8 ovarian it was 104%; with OVCAR-5 ovarian, 91.2%; in the assay with OVCAR-4 ovarian it was 101%; with SK-OV-3 ovarian, 101%. For the same molecule, the growth with IGROV1 ovarian was 94.1%; in the assay with OVCAR-3 ovarian, 110%; with HS 578T breast it was 102%; in the assay on T-47D breast, 104%; with BT-549 breast, 104%; with MDA-MB-435 melanoma it was 106%. Also, the growth in the assay with SW-620 colon was 117%; with MCF7 breast, 102%; in the assay on HCT-116 colon it was 92.3%; in the assay on HCC-2998 colon, 98.9%; with KM12 colon, 109%.
`C=CC(=O)N1CC2(CC(n3nc(-c4ccc(Oc5ccccc5)cc4)c4c(N)ncnc43)C2)C1`: the growth with SR leukemia is 31.5%; in the assay with RPMI-8226 leukemia it was 41%; with OVCAR-8 ovarian, 28.7%; in the assay on OVCAR-5 ovarian it was 54.8%; in the assay on OVCAR-4 ovarian, 27.4%; in the assay with SK-OV-3 ovarian, 5.31% (active). For the same molecule, the growth in the assay with IGROV1 ovarian was 10.7%; with OVCAR-3 ovarian, 30.9%; in the assay on HS 578T breast, -11.6% (active); with T-47D breast it was 36.4%; in the assay on BT-549 breast, 29.9%; with MDA-MB-435 melanoma it was 30.4%. The growth with SW-620 colon was 78.8%; in the assay with MCF7 breast, 26.5%; in the assay on HCT-116 colon, 45.4%; in the assay with HCC-2998 colon, 64.9%; with KM12 colon it was 48.9%.
Consider `Cn1c2c(cc(S(=O)(=O)c3ccccc3)c1=O)CCc1c-2cnn1-c1ccccc1Cl`, for which the growth with SR leukemia is 80.2%; in the assay with RPMI-8226 leukemia it was 91.7%; in the assay with OVCAR-8 ovarian it was 88.6%; in the assay with OVCAR-5 ovarian, 96.5%; in the assay with OVCAR-4 ovarian, 101%; in the assay with SK-OV-3 ovarian it was 88.7%. In addition, the growth is 107% in the assay on IGROV1 ovarian; 110% with OVCAR-3 ovarian; 117% in the assay with HS 578T breast; 68% in the assay with T-47D breast; 100% in the assay with MDA-MB-435 melanoma; 116% in the assay on SW-620 colon. Further, the growth in the assay with HCT-116 colon is 109%; in the assay on HCC-2998 colon, 118%; in the assay on KM12 colon it was 112%.
Turning to `O=C1N/C(=C\c2ccccc2)c2ncccc21`, the growth was 76.4% with SR leukemia; 106% in the assay with RPMI-8226 leukemia; 110% with OVCAR-8 ovarian; 118% with OVCAR-5 ovarian; 95.5% with OVCAR-4 ovarian; 89.9% in the assay with SK-OV-3 ovarian. Also, the growth with IGROV1 ovarian was 92.3%; in the assay with OVCAR-3 ovarian, 99.2%; in the assay with HS 578T breast, 120%; in the assay with T-47D breast, 79.5%; in the assay with MDA-MB-435 melanoma, 109%; with SW-620 colon, 113%. Moreover, the growth with MCF7 breast is 80%; in the assay with HCT-116 colon it was 101%; with HCC-2998 colon, 109%; in the assay with KM12 colon, 97.2%.
Consider `CC1(C)CC(=O)C2=C(C1)Nc1cc3c(cc1C2c1ccc(F)cc1)OCO3` (centres undefined), for which the growth is 90.4% with SR leukemia; 92.1% in the assay with RPMI-8226 leukemia; 97% in the assay with OVCAR-8 ovarian; 107% in the assay on OVCAR-5 ovarian; 93.9% in the assay on OVCAR-4 ovarian; 97.6% with SK-OV-3 ovarian. The growth in the assay on IGROV1 ovarian is 100%; in the assay with OVCAR-3 ovarian, 103%; in the assay with HS 578T breast, 88.3%; with T-47D breast it was 85.3%; in the assay on BT-549 breast, 110%; in the assay with MDA-MB-435 melanoma, 102%. Further, the growth in the assay on SW-620 colon was 104%; in the assay with MCF7 breast it was 90.6%; in the assay on HCT-116 colon it was 96.7%; in the assay with HCC-2998 colon, 102%; with KM12 colon, 99.3%.
Take `COc1ccc(OC2=C(C#N)C(=N)N3c4ccccc4Sc4ccccc4C3N2)cc1` (centres undefined): the growth in the assay with SR leukemia is 104%; in the assay on RPMI-8226 leukemia it was 88%; in the assay with OVCAR-8 ovarian, 102%; with OVCAR-5 ovarian it was 102%; in the assay on OVCAR-4 ovarian it was 112%; with SK-OV-3 ovarian, 79.3%. For the same molecule, the growth in the assay on IGROV1 ovarian was 63%; in the assay with OVCAR-3 ovarian, 92.1%; with NCI/ADR-RES ovarian it was 85.2%; in the assay on T-47D breast it was 87%; in the assay on BT-549 breast, 96.9%; with MCF7 breast, 95.6%. In addition, the growth in the assay with HCC-2998 colon was 95.2%; with KM12 colon it was 97.7%.
Consider `COc1cc(C2C3=C(COC3=O)N(CCO)c3cc4c(cc32)OCO4)cc(OC)c1O` (centres undefined), for which the growth is 21.5% in the assay on SR leukemia; 21.8% in the assay with RPMI-8226 leukemia; 42.8% in the assay with OVCAR-8 ovarian; 72% with OVCAR-5 ovarian; 48.3% in the assay with OVCAR-4 ovarian; 31.8% in the assay on SK-OV-3 ovarian. Moreover, the growth with IGROV1 ovarian was 36%; with OVCAR-3 ovarian, -25.9% (active); in the assay on NCI/ADR-RES ovarian, 73.3%; in the assay on T-47D breast, 35.3%; in the assay on BT-549 breast, 59.9%; in the assay on MDA-MB-435 melanoma, -39.6% (active). The growth with SW-620 colon was 14.8%; in the assay on HCC-2998 colon, 28.4%; with KM12 colon, 20.9%.
